HCMV antiviral: human cytomegalovirus inhibition | HFF cells, HCMV-luciferase reporter, 72 h; stronger effect = lower value | activity change, negative = inhibition, % at 57.5 µM | hit rate 4.5% among 410,000 | AID 1259415; in the data active = activity change below about -60%; inconclusive = no clear call, values can overlap the other calls; inactive = above about -39%
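Cell-based, HFFs, 1000 cells/well, 16 h 37C; cpds in DMSO + HCMV-luc, MOI 1 PFU/cell; 72 h 37C; OneGlo luminescence after 5 min RT; norm. to buffer vs Salinomycin 10uM.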
HCV inh: inhibitors of hepatitis C virus infection. Huh7.5.1 HCVcc-Cre infection, luciferase reporter, 44 h. Potency, µM (titrated, usually from 41.8 µM), for the others: top-dose activity change, negative = inhibition, hits mostly inhibitors. hit rate 3.4% among 340,000. AID 651820; note: potency is the fitted concentration of half-maximal effect
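Infectious HCV cell culture screen: compound-treated cells (1,000/well, pre-plated 4 h) are infected with HCVcc-Cre at roughly 0.5 moi and grown 44 h. Infection is quantified by luciferase signal after 15 min substrate incubation at room temperature.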
MARV entry inh: blocks Marburg virus binding to or entry into cells | hit rate 1.8% among 300,000 | Marburg virus pseudotyped entry inhibition, cell reporter | Potency, µM (doses to about 37.8 µM), without a hit: top-dose activity change, negative = inhibition, hits mostly inhibitors; calls by dose curve; tested in HEK293 cells; note: potency is the fitted concentration of half-maximal effect
LASV entry inh: blocks Lassa virus binding to or entry into cells; Potency, µM (doses to about 37.9 µM), inactives show at the highest dose activity change, negative = inhibition, usual class: inhibitors; Lassa virus pseudotype entry inhibition, cell reporter; hit rate 1.2% among 300,000; calls by dose curve; tested in HEK293 cells; note: potency is the fitted concentration of half-maximal effect; nearly all actives have a fitted effect of over 50% in size
FMDV inh: foot and mouth disease virus antiviral activity; FMDV antiviral cell-based qHTS; Potency, µM (series often up to 57.9 µM), inactives show at the highest dose activity change, negative = inhibition, usual class: inhibitors; hit rate 1.2% among 410,000; calls by dose curve; tested in HEK293T cells; note: read-out not given here; potency is the fitted concentration of half-maximal effect; nearly all actives have a fitted effect of over 45% in size
Giardia FBPA inh: Giardia lamblia aldolase inhibition; A8B2U2; purified Giardia FBPA; Potency, µM (titrated, usually from 59.6 µM), without a hit: at the top dose activity, negative = inhibition, most hits filed as inhibitors; hit rate 0.71% among 290,000; AID 2451; note: potency is the fitted concentration of half-maximal effect; nearly all actives have a fitted effect of over 55% in size
Target sequence (A8B2U2 whole entry, looked up): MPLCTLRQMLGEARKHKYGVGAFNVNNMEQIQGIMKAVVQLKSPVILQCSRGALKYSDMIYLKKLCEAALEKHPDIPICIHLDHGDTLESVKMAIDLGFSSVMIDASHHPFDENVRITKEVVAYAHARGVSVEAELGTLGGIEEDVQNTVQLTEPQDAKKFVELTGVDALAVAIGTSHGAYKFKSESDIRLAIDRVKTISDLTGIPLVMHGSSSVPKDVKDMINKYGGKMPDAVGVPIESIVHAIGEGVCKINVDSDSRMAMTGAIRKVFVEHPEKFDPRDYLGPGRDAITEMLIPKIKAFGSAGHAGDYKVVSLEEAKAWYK
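40 nM FBPA preincubated 10 min at RT with compound (up to 57.5 uM final), then substrate plus GAPDH/TPI/NAD/arsenate coupling and diaphorase/resazurin added. Fluorescence read after 20 min at RT, 525/598 nm.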
An asterisk follows results filed as active; [ ] = dose if it differs, or a comment. Sampled rows, rich in hits. Any-hit rate of the full collection: about 8.3%. Unless noted, calls come from the whole dose curve; as a rule, active = well fitted curve in the direction sought with a large enough effect; inconclusive = small, poorly fitted or top-dose-only effect, or another doubt; inactive = no such curve, though single readings can be large; an effect the other way counts as inactive or inconclusive. % is set by controls: 0 for no effect and ±100 for the full control effect.

c1ccc(Nc2nc(N3CCCCC3)nc(N3CCNCC3)n2)cc1 was read as HCMV antiviral 16, HCV inh inconclusive, MARV entry inh 7.3µM*, LASV entry inh inconclusive and Giardia FBPA inh -1%.
COc1cc(OC)c(NC(=O)CN2CCCN(Cc3ccccc3C)S2(=O)=O)cc1Cl was read as HCMV antiviral 11, LASV entry inh -6%[46.1 µM] and FMDV inh -6%.
For Cc1ccc(C(=O)NC(=S)Nc2ccc(S(=O)(=O)N(C)c3ccccc3)cc2)cc1 the results were HCMV antiviral inconclusive, HCV inh 13%, MARV entry inh 9%[46.1 µM], LASV entry inh -1%, FMDV inh inconclusive and Giardia FBPA inh -9%.
`CC(C)c1ccc(NC(=O)C2CCN(S(=O)(=O)c3ccc(Br)s3)CC2)cc1` gave HCMV antiviral -18, MARV entry inh 1%[46.1 µM], LASV entry inh -9%[46.1 µM] and FMDV inh inconclusive.
Cn1c2ccccc2c(=O)c2c(=O)n(C3CCCCC3)c(-c3ccco3)nc21 was read as HCMV antiviral -63*, HCV inh inconclusive, MARV entry inh inconclusive, LASV entry inh 4%, FMDV inh -28% and Giardia FBPA inh 11%.
For CCN(CC)C(=O)Oc1ccc2ccccc2c1Br the results were HCMV antiviral -89*, HCV inh inconclusive, MARV entry inh inconclusive, LASV entry inh inconclusive, FMDV inh 18% and Giardia FBPA inh 1%.
COc1cccc(C(=O)NC(c2ccc(Cl)cc2)c2cc(Cl)c3cccnc3c2O)c1 (centres undefined) was read as HCMV antiviral inconclusive, LASV entry inh inconclusive and FMDV inh -12%.
Screening O=C1NC(=O)C(Cc2ccccc2F)(C2CCN(Cc3cccn3-c3cccnc3)CC2)N1 (centres undefined) returned FMDV inh -9%.
`Cc1cccc(N2C(S)=C(C#N)C(=O)NC2c2ccco2)c1` (centres undefined) gave HCMV antiviral -68*, HCV inh 3%, MARV entry inh inconclusive, LASV entry inh 9%[46.1 µM], FMDV inh -4% and Giardia FBPA inh 4%.
CCN(C(=O)[C@@H]1CCCN1C(=O)c1cccs1)c1nc2cc(Cl)ccc2s1 was read as HCMV antiviral 118, HCV inh 10µM*, MARV entry inh inconclusive, LASV entry inh 1%, FMDV inh 13% and Giardia FBPA inh -9%.
`CC(C)C1C(=O)N(S(C)(=O)=O)[C@H]2CCN(C(=O)/C=C/CN3CCCCC3)[C@@H]12` (some centres undefined) gave Giardia FBPA inh -3%.
CCOC(=O)C1=C(CSc2nc3ccccc3s2)NC(=O)NC1c1ccc(OC)cc1 (centres undefined) was read as HCMV antiviral -60*, HCV inh inconclusive, MARV entry inh inconclusive, LASV entry inh inconclusive and Giardia FBPA inh -8%.
For COc1ccccc1C1CN(CCNC(=O)c2ccccc2Cl)Cc2ccccc2O1 (centres undefined) the results were FMDV inh 8%.
For CC1(C)CC(=O)c2cc(-c3nc(-c4ccc(F)cc4)cs3)c(=O)[nH]c2C1 the results were HCMV antiviral -5, MARV entry inh -22%[46.1 µM], LASV entry inh -8%[46.1 µM] and FMDV inh -18%.
`CC(=O)c1cc2c(cc1O)OC(C)(C)C=C2` gave FMDV inh 25% and Giardia FBPA inh 6%.
Screening CC(=O)N1CCc2cc(S(=O)(=O)N3CCc4ccccc43)ccc21 returned HCMV antiviral -68*, HCV inh inconclusive, MARV entry inh inconclusive, LASV entry inh inconclusive, FMDV inh inconclusive and Giardia FBPA inh -1%.
COc1ccc(-n2c(CN3CCN(C)CC3)nc3ccc([N+](=O)[O-])cc3c2=O)c(OC)c1 was read as HCMV antiviral 10, HCV inh -6%, FMDV inh -13% and Giardia FBPA inh -15%.
For Cc1ccc(C(=O)Nc2cccc(NC(=O)c3ccc(C)c([N+](=O)[O-])c3)n2)cc1[N+](=O)[O-] the results were HCMV antiviral -9, HCV inh inconclusive, MARV entry inh inconclusive, LASV entry inh inconclusive, FMDV inh inconclusive and Giardia FBPA inh -1%.
For COc1cccc(NC(=O)Cn2c(=O)n(Cc3ccc(C(=O)NCc4ccc(C)cc4)cc3)c(=O)c3ccccc32)c1 the results were HCMV antiviral 29, MARV entry inh inconclusive, LASV entry inh inconclusive and FMDV inh -3%.
Screening CCSc1nc2ccccc2n1Cc1ccccc1F returned HCMV antiviral 2, HCV inh 6%, MARV entry inh 15%, LASV entry inh 0%, FMDV inh -23% and Giardia FBPA inh -2%.
CCN(CC)S(=O)(=O)c1cc(NC(=S)NC(=O)C2CCCC2)ccc1C was read as HCMV antiviral -72*, HCV inh 3.2µM* and FMDV inh -28%.
For CCc1nn(C(C)C(=O)N2CCN(c3cccc(C(F)(F)F)c3)CC2)c(=O)c2cc3occc3n12 (centres undefined) the results were HCMV antiviral -8, MARV entry inh inconclusive, LASV entry inh -3%[46.1 µM] and FMDV inh -27%.
Screening CCCOc1ccc(NC(=O)CC2C(=O)N(c3ccc(C)cc3)C(=O)N2C(C)C)cc1 (centres undefined) returned HCMV antiviral 20, LASV entry inh inconclusive and FMDV inh -4%.
For CN1N=C(C(=O)N2CCOc3ccc(CN4CCCC(C(=O)c5cccnc5)C4)cc3C2)CCC1=O (centres undefined) the results were FMDV inh 1%.
`COc1ccccc1C1CCN(C(=O)c2cnn(-c3ccccc3)c2C)CC1` gave HCMV antiviral -1, HCV inh inconclusive, FMDV inh 40µM* and Giardia FBPA inh -6%.
O=C(NCCc1ccc(Cl)cc1)C1CCN(C(=O)c2sccc2-n2cccc2)CC1 was read as HCMV antiviral -8, HCV inh 8.9µM*, MARV entry inh inconclusive, LASV entry inh -23%, FMDV inh inconclusive and Giardia FBPA inh 1%.
`CN1C(=O)/C(=C/c2ccc(OCc3cccc(F)c3)cc2)NC1=S` gave HCMV antiviral -14, HCV inh 4%, MARV entry inh inconclusive, LASV entry inh -5%, FMDV inh -24% and Giardia FBPA inh 6%.
For COc1ccc(CCn2c(=N)c(C(=O)NCC3CCCO3)cc3c(=O)n4cccc(C)c4nc32)cc1 (centres undefined) the results were HCMV antiviral -108*, HCV inh -24%, FMDV inh -10% and Giardia FBPA inh 8%.
